Test [1] in a line: Tanguay_ZF_120hpf_MORT: Oregon State University Tanguay Lab 120 Hour Post-fertilization zebrafish Assay for Mortality (AID 2284399). The essentials:
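Mortality, recorded present/absent via brightfield imaging at 24 and 120 hpf, in 5D zebrafish embryos exposed statically from 6 hpf after pronase chorion removal. Exposure at 28C, 0.64% DMSO vehicle, DMSO baseline.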

Test [2] can be described thus: Tanguay_ZF_120hpf_EDEM: Oregon State University Tanguay Lab 120 Hour Post-fertilization zebrafish Assay for Edema Malformation (AID 2284400). The gist of the method: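 Edema recorded as a binary endpoint under brightfield at 120 hpf, excluding embryos that died. Exposure was static, sealed, 28C, from 6 hpf in dechorionated wild-type larvae, final DMSO 0.64%, DMSO as baseline.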

Test [3] can be described thus: Tanguay_ZF_120hpf_TCHR: Oregon State University Tanguay Lab 120 Hour Post-fertilization zebrafish Assay for Touch Responsive (AID 2284403). The gist of the method: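 Binary touch-response calls are made at 120 hpf in 5D wild-type zebrafish larvae. These larvae were dechorionated with pronase and exposed singly from 6 hpf in sealed, dark plates at 28 °C with 0.64% DMSO final; dead embryos are excluded.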

A short description of test [4]: Tanguay_ZF_120hpf_ANY: Oregon State University Tanguay Lab 120 Hour Post-fertilization zebrafish Assay for Any Mortality and Malformation (AID 2284404). The essentials:
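Dechorionated Tropical 5D wild-type embryos, one per well from 6 hpf, static exposure in sealed, dark plates at 28C until 120 hpf, 0.64% DMSO final. Brightfield scoring of mortality and malformations as binary presence/absence, pooling 13 morphology endpoints.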

Test [5] is described as follows: CCTE_Padilla_ZF_Score.Craniofacial: CCTE's 144 Hour Post-fertilization zebrafish Assay Score for Craniofacial Malformation, Padilla Lab (AID 2284405). The gist of the method: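 Craniofacial defects were scored at 6 dpf by two blinded observers using stereomicroscopy. Exposure of wild-type embryos began at 6–8 hpf in sealed wells of 10% Hanks' solution at 26C, with chemical removed by rinsing at 5 dpf.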

A short description of test [6]: CCTE_Padilla_ZF_Score.Edema: CCTE's 144 Hour Post-fertilization zebrafish Assay Score for Edema Malformation, Padilla Lab (AID 2284406). The gist of the method:
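Edema scored at 6 dpf by two blinded observers under a stereo microscope, in single outbred wild-type larvae exposed from 6-8 hpf in sealed wells (Hanks', 26C, 14:10 h light) and chemical-free after a 5 dpf rinse.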

A short description of test [7]: CCTE_Padilla_ZF_Score.Spine: CCTE's 144 Hour Post-fertilization zebrafish Assay Score for Spine Malformation, Padilla Lab (AID 2284407). The essentials:
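Spine malformation scored at 6 dpf by two independent blinded observers under stereomicroscope, after static sealed exposure from 6–8 hpf at 26C in Hanks' solution with rinse on 5 dpf. Positive-direction fit against DMSO control.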

Test [8] is described as follows: CCTE_Padilla_ZF_Score.Swim_bladder: CCTE's 144 Hour Post-fertilization zebrafish Assay Score for Swim Bladder Malformation, Padilla Lab (AID 2284408). The essentials: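 Swim bladder inflation scored at 6 dpf by two blinded observers under a stereo microscope. Exposure ran from 6–8 hpf in sealed wells of 10% Hanks' at 26C, with rinsing at 5 dpf; DMSO served as baseline.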

Test [9] in a line: CCTE_Padilla_ZF_Score.Position: CCTE's 144 Hour Post-fertilization zebrafish Assay Score for Position, Padilla Lab (AID 2284409). The gist of the method: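 Wild-type zebrafish embryos (with chorions) exposed singly from 6–8 hpf in sealed wells of Hanks' solution at 26C, rinsed at 5 dpf. At 6 dpf, blinded assessors scored abnormal water-column position by brightfield stereomicroscopy, relative to DMSO.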

Molecules are shown by their SMILES. Calls of active or inactive are those of the source. Rule for the calls: active = hit-call score of the fitted dose curve at least 0.9, where 1 is the maximum; inactive = score below 0.9.

For orientation: AC50 means the midpoint of the concentration-response curve, whichever way the signal moves. With `O=S(=O)(O)C(F)(F)C(F)(F)C(F)(F)C(F)(F)C(F)(F)C(F)(F)C(F)(F)F`, the outcome in test [1] and in [7] was inactive. Besides, the AC50 in test [2] was 46.3 µM (active); in [3] it was 43.2 µM (active); in test [4], 33 µM (active); in test [5], 65.3 µM (active); in test [6] it was 25.8 µM (active); in test [8], 21.3 µM (active). Besides, the AC50 in test [9] was 22 µM (active).
With `O=C(O)C=C(C(F)(F)F)C(F)(F)F`, the call in test [1], in [2], in test [3], in test [4], in test [5] and in test [6] was inactive. In addition, the compound was classed as inactive in [7], in test [8] and in test [9].
Take `O=S(=O)(OCC(F)F)C(F)(F)F`: the outcome in test [1], in test [2], in [3], in test [4], in test [5] and in test [6] was inactive. Also, the result in test [7], in [8] and in test [9] was inactive.
Regarding `NC(=O)C(F)(F)C(F)(F)C(F)(F)C(F)(F)F`, the compound was called inactive in [1], in test [2], in test [3], in test [4], in test [5] and in test [6]. Also, the result in test [7], in test [8] and in test [9] was inactive.
Consider `FC(F)(F)C(F)(F)C(F)(F)N(C(F)(F)C(F)(F)C(F)(F)F)C(F)(F)C(F)(F)C(F)(F)F`, for which the outcome in [1], in test [2], in [3], in [4], in test [5] and in test [6] was inactive. For the same compound, the call in test [7], in test [8] and in test [9] was inactive.
Regarding `FC(F)(F)C(F)(F)C(F)(F)C(F)(F)CCI`, the outcome in test [1], in [2], in test [3], in [4], in test [5] and in test [6] was inactive. Also, the call in [7], in test [8] and in [9] was inactive.
Consider `OCCCC(F)(F)C(F)(F)C(F)(F)F`, for which the call in test [1], in test [2], in test [3], in test [4], in test [5] and in test [6] was inactive. Besides, the compound was called inactive in [7], in [8] and in test [9].
Consider `FC(F)(F)C(F)(F)C(F)(F)C(F)(F)C(F)(F)C(F)(F)C(F)(F)C(F)(F)CCS`, for which the compound was classed as inactive in test [1], in [2], in [3], in test [4], in test [5] and in test [6]. Further, the compound was classed as inactive in test [7], in test [8] and in [9].
For `O=C(Cl)C(F)(F)C(F)(F)C(F)(F)C(F)(F)C(F)(F)C(F)(F)C(F)(F)C(F)(F)F`, the outcome in [5], in test [7], in test [8] and in test [9] was inactive. Also, the concentration at half-maximal activity (AC50) in test [6] was 10 µM (active).
Regarding `FC(F)(Br)C(F)(F)C(F)(F)C(F)(F)C(F)(F)C(F)(F)Br`, the compound was classed as inactive in test [5], in test [6], in test [7], in [8] and in [9].
Consider `OCC(F)(F)C(F)(F)C(F)(F)C(F)(F)C(F)(F)C(F)F`, for which the call in test [1], in test [2], in test [3], in test [4], in test [5] and in test [6] was inactive. Besides, the compound was called inactive in test [7], in [8] and in test [9].
Consider `N=C(N)C(F)(F)C(F)(F)C(F)(F)C(F)(F)C(F)(F)C(F)(F)C(F)(F)F`, for which the outcome in [1], in test [2], in [3], in test [4], in test [5] and in test [6] was inactive. The outcome in [7], in test [8] and in test [9] was inactive.
As to `FC(F)(F)C(F)(F)C(F)(F)C(F)(F)C(F)(F)C(F)(F)C(F)(F)Br`, the call in test [1], in [2], in test [3], in test [4], in test [5] and in test [6] was inactive. The compound was called inactive in [7], in test [8] and in [9].
Turning to `OCC(F)(F)C(F)(F)C(F)(F)C(F)F`, the call in test [1], in test [2], in test [3], in test [4], in [5] and in [6] was inactive. Moreover, the call in [7], in test [8] and in test [9] was inactive.
With `FC(F)(F)C(F)(F)C(F)(F)C(F)(F)C(F)(F)C(F)(F)CCS`, the call in test [5], in test [6], in [7], in [8] and in test [9] was inactive.
Take `FC(F)(F)C(F)(F)C(F)(F)C(F)(F)C(F)(F)CCI`: the outcome in [1], in test [2], in [3], in test [4], in test [5] and in test [7] was inactive. In [9], the call was inactive. For the same compound, the AC50 in test [6] and in test [8] was 30.4 µM (active) in each case.
Consider `O=C(O)C(F)(F)C(F)(F)C(F)(F)F`, for which the compound was called inactive in test [1], in test [2], in test [3], in test [4], in [5] and in [6]. For the same compound, the compound was classed as inactive in test [7], in test [8] and in test [9].
`C=CC(F)(F)C(F)(F)C(F)(F)C(F)(F)C(F)(F)C(F)(F)C(F)(F)C(F)(F)F`: the compound was called inactive in test [1], in [2], in [3], in test [4], in test [5] and in [6]. The compound was called inactive in test [7], in test [8] and in test [9].
On to `FC(F)(F)C(F)(F)C(F)(F)C(F)(F)C(F)(F)C(F)(F)C(F)(F)C(F)(F)F`, for which the call in test [1], in test [2], in [3], in test [4], in test [5] and in [6] was inactive. In addition, the outcome in test [7], in test [8] and in test [9] was inactive.
In the case of `FC(F)(I)C(F)(F)C(F)(F)C(F)(F)I`, the results for the AC50 in test [5], in test [6] and in [8] were 76.2 µM (active), 24.3 µM (active) and 27.5 µM (active), respectively. The result in test [7] and in test [9] was inactive.
`O=C(O)C(F)(F)C(F)(F)F`: the compound was classed as inactive in test [1], in [2], in [3], in [4], in test [5] and in test [6]. The compound was classed as inactive in [7], in [8] and in test [9].
On to `OCCCC(F)(F)C(F)(F)C(F)(F)C(F)(F)C(F)(F)C(F)(F)C(F)(F)F`, for which the call in test [1], in test [2], in test [3], in [4], in [5] and in [7] was inactive. In test [9], the compound was classed as inactive. Besides, the AC50 is 36.4 µM (active) in [6] and 88.1 µM (active) in test [8].
`O=C(O)C(F)(F)C(F)(F)C(F)(F)C(F)(F)C(F)(F)C(F)(F)C(F)(F)C(F)(F)C(F)(F)C(F)(F)C(F)(F)C(F)(F)C(F)(F)F`: the outcome in [1], in test [2], in test [3], in test [4], in test [5] and in test [6] was inactive. The outcome in [7], in test [8] and in test [9] was inactive.
In the case of `O=C(O)C(F)(F)C(F)(F)OC(F)(F)F`, the compound was classed as inactive in test [1], in test [2], in test [3], in test [4], in test [5] and in [6]. The result in test [7], in test [8] and in [9] was inactive.
Regarding `OCC(F)(F)C(F)(F)C(F)(F)C(F)(F)C(F)(F)C(F)(F)F`, the compound was classed as inactive in test [1], in test [2], in test [3], in test [5], in test [7] and in test [8]. Further, in test [9], the outcome was inactive. In addition, the AC50 in [4] is 112 µM (active); in test [6], 84.7 µM (active).
As to `O=C(O)C(F)(F)C(F)(F)C(F)F`, the compound was called inactive in test [1], in test [2], in [3], in test [4], in test [5] and in [6]. Moreover, the call in test [7], in [8] and in test [9] was inactive.
In the case of `CCO[Si](CCC(F)(F)C(F)(F)C(F)(F)C(F)(F)C(F)(F)C(F)(F)F)(OCC)OCC`, the compound was classed as inactive in test [1], in test [2], in test [3], in test [4], in test [5] and in test [6]. In addition, the compound was called inactive in [7], in [8] and in test [9].

The values above are taken from PubChem BioAssay (EPA / NIEHS).
